Composite z-score, z-score and composite Z-score data for five compounds are collected here from PubChem BioAssay.

Activity calls are given as the source filed them.

Test [1] has as its system Human papillomavirus type 1a protein E7 (residues 44-93). Put plainly: small molecules binding HPV E7 44-93 – biochemical, small-molecule microarray, residues 44-93, 635 nm fluorescence, primary screen (AID 1108).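 Note: E7 fragment applied at 1 µg/mL in TBST for 1 h at 4 C; score combines spot fluorescence with its signal to noise ratio.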 The note with it: fluorescence 635 nm, higher = more signal.
Test [2] can be described thus: hepatitis C replication reporter changes, two-sided – Huh7 cells, luciferase reporter, HCV replication inhibitor project, primary screen (AID 1109).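 Note: huh7 hepatoma cells harbouring a luciferase neomycin HCV replicon reporter; luciferase luminescence as measure of HCV replicon replication; test concentration not given here.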 The conditions noted are these: Huh7 HCV replicon luciferase reporter, 48 h; higher = more signal. (In a reporter assay the amount or activity of a reporter protein is the signal.)
For test [3], the target named is Left-right determination factor 2 (Homo sapiens) (UniProt O00292). Put plainly: small molecules binding LEFTY2 protein – biochemical, small-molecule microarray, 635 nm fluorescence scan, primary screen (AID 1110). The note with it: higher = more signal.
For test [4], the target named is Calmodulin-1 (Homo sapiens) (UniProt P0DP23). Put plainly: small molecules binding calmodulin-1 with EGTA – biochemical, small-molecule microarray, Cy5-labelled CALM1, profiling panel (AID 1111).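 Note: labelled calmodulin applied in Tris saline Tween buffer holding calcium plus EGTA and DTT.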 The note with it: Cy5-CALM1 binding fluorescence, higher = more signal.
For test [5] the target is unchanged. As to the kind of experiment: small molecules binding Ca-loaded calmodulin-1 – biochemical, small-molecule microarray, Cy5-labelled CALM1, plus calcium, artefact control for SMM control-protein annotation, profiling panel (AID 1112).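 Note: score merges spot fluorescence with signal to noise from triplicate slides.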 The note with it: Cy5-CALM1 binding fluorescence, higher = more signal.
Test [6] is described as follows: probe aWnt5a binding to arrayed compounds – biochemical, biotinylated probe, 635/667 nm fluorescence, primary screen (AID 1113).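 Note: score merges 667 nm fluorescence intensity with signal-to-noise per printed feature.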 The conditions noted are these: small-molecule microarray, higher = more signal.
Test [7] in a line: probe aShh binding to arrayed compounds – biochemical, biotinylated probe, 635/667 nm fluorescence, primary screen (AID 1114).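 Note: probe is biotin-labelled aShh protein from a stem cell growth factor screen; measures binding of labelled protein to compounds printed on the slide; score merges feature fluorescence at 667 nm with signal-to-noise.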 The note with it: small-molecule microarray, higher = more signal.
Test [8] in a line: probe aNog binding to arrayed compounds – biochemical, biotinylated probe, 635/667 nm fluorescence, primary screen (AID 1115).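 Note: probe is biotinylated aNog protein used at 0.15 µg/mL for 1 h at 4 C; z-score combines 667 nm fluorescence of each spot with its signal to noise.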 The note with it: small-molecule microarray, higher = more signal.
The target in test [9] is Torsin-1A-interacting protein 1 (Homo sapiens) (UniProt Q5JTV8). Put plainly: compound microarray binding of lysate hLAP1 – cell lysate, small-molecule microarray, COS7 lysate, 635/667 nm fluorescence, primary screen (AID 1116). The conditions noted are these: 635 nm fluorescence, higher = more signal.
In test [10] the target is Alpha-bungarotoxin (Bungarus multicinctus) (UniProt P60615). Put plainly: compounds binding labelled alpha-BTX control protein – biochemical, small-molecule microarray, Alexa647 label, 635/667 nm fluorescence, artefact control for SMM control protein annotation, profiling panel (AID 1117). The note with it: alpha-BTX-A647 binding fluorescence, higher = more signal.
A further test addresses Albumin (Bos taurus) (UniProt P02769). Put plainly: compounds binding labelled BSA control protein – biochemical, small-molecule microarray, Alexa647 label, 635/667 nm fluorescence, artefact control for SMM control protein annotation, profiling panel (AID 1118).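 Note: score merges 667 nm emission intensity and signal-to-noise per printed compound spot.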 The note with it: BSA-A647 binding, fluorescence 635 nm, higher = more signal.
Test [11] is described as follows: probe aXIP binding to arrayed compounds – biochemical, NeuroSMM set, 635/667 nm fluorescence, primary screen (AID 1119).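 Note: probe is the protein aXip251-270 applied at 1 µg/mL to compound-printed slides; binding of probe to printed compounds measured as 667 nm fluorescence plus signal to noise.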 The conditions noted are these: small-molecule microarray, higher = more signal, called active from +8 up or from −8 down.
A short description of test [12]: probe aNOTCH3 binding on compound microarray – biochemical, small-molecule microarray, 635/667 nm fluorescence, primary screen (AID 1120).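 Note: probe is a biotin-tagged antibody raised against NOTCH3 rather than NOTCH3 protein; score merges spot fluorescence near 667 nm with spot signal to noise.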 The note with it: higher = more signal.
Test [13] can be described thus: probe aNOTCH2 binding on compound microarray – biochemical, small-molecule microarray, 635/667 nm fluorescence, primary screen (AID 1121).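 Note: score merges feature fluorescence read at 667 nm with its signal to noise.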 The conditions noted are these: higher = more signal.
For test [14], the target named is Carbonic anhydrase 2 (Homo sapiens) (UniProt P00918). Put plainly: compounds binding carbonic anhydrase 2 – biochemical, small-molecule microarray, Alexa647-labelled CAII, profiling panel (AID 1122). The note with it: CAII-A647 binding fluorescence, higher = more signal.
Test [15] can be described thus: COS7 lysate on small-molecule microarray, probe aHis, 635 nm (AID 1123).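 Note: z-score combines 667nm fluorescence intensity with signal-to-noise per printed compound spot.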 The conditions noted are these: COS7 cell lysate, fluorescence, higher = more signal.
Test [16] is described as follows: probe aLAP1 signal on lysate-treated microarray – cell lysate, small-molecule microarray, COS7 lysate, primary screen (AID 1124).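 Note: lysate comes from COS7 cells expressing LAP1 and is applied at 0.3 µg/mL; score merges spot fluorescence near 667 nm with signal-to-noise over triplicate slides.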 The conditions noted are these: probe aLAP1, fluorescence, higher = more signal.
The test system of a further test is Sam68 (KHDRBS1). As to the kind of experiment: compounds binding KHDRBS1 protein – biochemical, small-molecule microarray, 635 nm fluorescence, primary screen (AID 1125).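 Note: score merges 667 nm channel intensity with signal to noise over triplicate slides.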 The conditions noted are these: higher = more signal.
Test [17] relates to Chordin-like protein 2 (CHRDL2). Put plainly: compounds binding chordin-like 2 – biochemical, small-molecule microarray, 635 nm fluorescence, primary screen (AID 1126).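 Note: printed compound slides probed with Chrdl2 protein at 4 µg/mL for 1 h at 4 C; score merges 667 nm emission intensity with signal to noise over three replicate slides.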 The conditions noted are these: fluorescence 635 nm, higher = more signal.
Test [18] addresses Concanavalin-A (Canavalia ensiformis) (UniProt P02866). Put plainly: compounds binding concanavalin A lectin – biochemical, small-molecule microarray, Alexa647 label, 635 nm, artefact control for SMM control protein annotation, primary screen (AID 1127).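 Note: z combines 667 nm emission intensity with signal-to-noise across three replicate slides.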 The conditions noted are these: ConA-A647 binding fluorescence, higher = more signal.

Sequence of Left-right determination factor 2 (Homo sapiens) (O00292 whole entry, looked up): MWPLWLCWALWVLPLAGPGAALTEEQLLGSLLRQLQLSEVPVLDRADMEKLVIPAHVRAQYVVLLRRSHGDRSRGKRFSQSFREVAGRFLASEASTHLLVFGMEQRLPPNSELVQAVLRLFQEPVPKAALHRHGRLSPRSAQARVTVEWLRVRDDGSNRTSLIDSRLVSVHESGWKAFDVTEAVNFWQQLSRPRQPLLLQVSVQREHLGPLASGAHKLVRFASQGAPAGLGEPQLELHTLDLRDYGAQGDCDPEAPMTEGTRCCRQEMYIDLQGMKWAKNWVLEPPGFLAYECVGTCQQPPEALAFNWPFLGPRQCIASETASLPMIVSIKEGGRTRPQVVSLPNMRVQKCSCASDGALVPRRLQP
Sequence of Albumin (Bos taurus) (P02769 whole entry, looked up): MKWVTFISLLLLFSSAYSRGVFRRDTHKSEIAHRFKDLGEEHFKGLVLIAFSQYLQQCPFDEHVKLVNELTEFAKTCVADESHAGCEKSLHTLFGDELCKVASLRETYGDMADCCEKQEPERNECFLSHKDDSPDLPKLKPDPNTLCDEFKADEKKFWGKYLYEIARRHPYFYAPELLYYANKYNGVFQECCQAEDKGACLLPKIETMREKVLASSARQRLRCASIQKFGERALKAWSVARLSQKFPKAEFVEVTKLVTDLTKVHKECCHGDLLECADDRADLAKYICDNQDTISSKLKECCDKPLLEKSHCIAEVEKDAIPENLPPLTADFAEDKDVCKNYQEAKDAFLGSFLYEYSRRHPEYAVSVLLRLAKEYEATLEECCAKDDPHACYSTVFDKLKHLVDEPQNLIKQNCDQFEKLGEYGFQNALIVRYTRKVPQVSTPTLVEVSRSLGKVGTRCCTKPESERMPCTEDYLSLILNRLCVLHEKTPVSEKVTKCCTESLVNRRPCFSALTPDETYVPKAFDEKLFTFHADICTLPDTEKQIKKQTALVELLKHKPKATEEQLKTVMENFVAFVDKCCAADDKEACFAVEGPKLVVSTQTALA
Sequence of Alpha-bungarotoxin (Bungarus multicinctus) (P60615 whole entry, looked up): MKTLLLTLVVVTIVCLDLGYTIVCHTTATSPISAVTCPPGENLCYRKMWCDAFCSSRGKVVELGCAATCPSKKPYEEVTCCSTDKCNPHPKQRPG
Sequence of Concanavalin-A (Canavalia ensiformis) (P02866 whole entry, looked up): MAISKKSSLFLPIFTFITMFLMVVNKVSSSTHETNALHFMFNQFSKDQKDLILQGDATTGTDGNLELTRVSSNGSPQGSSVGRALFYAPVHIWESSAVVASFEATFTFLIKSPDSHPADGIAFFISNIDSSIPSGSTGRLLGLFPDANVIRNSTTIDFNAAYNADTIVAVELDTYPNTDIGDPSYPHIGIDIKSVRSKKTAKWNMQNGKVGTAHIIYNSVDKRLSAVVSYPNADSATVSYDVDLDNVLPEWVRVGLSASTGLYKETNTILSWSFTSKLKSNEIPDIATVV
Sequence of Torsin-1A-interacting protein 1 (Homo sapiens) (Q5JTV8 whole entry, looked up): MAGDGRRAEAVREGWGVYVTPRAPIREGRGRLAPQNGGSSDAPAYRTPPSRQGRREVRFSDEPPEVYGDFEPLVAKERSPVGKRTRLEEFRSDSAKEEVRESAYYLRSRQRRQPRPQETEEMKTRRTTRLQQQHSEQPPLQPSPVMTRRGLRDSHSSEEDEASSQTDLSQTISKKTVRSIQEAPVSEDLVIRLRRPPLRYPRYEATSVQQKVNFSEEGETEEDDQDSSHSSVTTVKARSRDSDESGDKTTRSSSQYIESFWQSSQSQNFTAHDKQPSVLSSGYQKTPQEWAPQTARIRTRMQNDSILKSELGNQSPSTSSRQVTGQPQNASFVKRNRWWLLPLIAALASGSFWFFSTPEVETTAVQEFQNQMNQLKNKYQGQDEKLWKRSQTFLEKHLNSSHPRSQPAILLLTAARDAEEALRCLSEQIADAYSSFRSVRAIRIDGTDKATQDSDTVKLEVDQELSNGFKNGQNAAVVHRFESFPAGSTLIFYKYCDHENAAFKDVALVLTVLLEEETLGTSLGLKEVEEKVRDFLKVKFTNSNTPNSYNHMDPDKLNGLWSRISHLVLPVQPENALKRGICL

Regarding `CN1C(=O)C2C=CC(C(O)c3ccccc3)N(Nc3ccccc3)C2C1=O` (stereo not given), the composite z-score in [1] was -0.265; in test [3] it was -1.52; in [4], 0.253; in test [5], -0.143; in test [6] it was -0.0758; in test [7] it was -0.0813. For the same compound, the composite z-score in test [8] was -0.448; in test [9] it was -0.454; in [10], 0.201; with Albumin (Bos taurus), 0.761; in [12], -0.128; in test [13] it was -0.0543. In addition, the composite z-score in test [14] was 0.78; in [15] it was 2.45; in test [16], 0.119; in the test with Sam68 (KHDRBS1) it was -0.0508; in [17], -1.02; in test [18], 0.142. Further, the z-score in test [2] was 0.773. In [11], the composite Z-score was 0.131 (inactive).

Regarding `CCCCC(O)C1C=CC2C(=O)N(c3ccccc3)C(=O)C2N1Nc1ccccc1F` (stereo not given), the composite z-score in [1] was 0.392; in test [3], 0.22; in test [4], 1.48; in test [5] it was -0.124; in [6], 0.241; in [7], 0.261. For the same compound, the composite z-score in [8] worked out at 1.87; in test [9], 1.21; in test [10] it was 3.13; with Albumin (Bos taurus), 0.8; in test [12], 0.378; in test [13] it was 0.387. Moreover, the composite z-score is 0.747 in test [14]; 2.54 in [15]; 0.439 in test [16]; 1.12 with Sam68 (KHDRBS1); 0.0354 in test [17]; 1.13 in test [18]. This compound yielded a z-score in test [2] of -0.472. The composite Z-score in test [11] is 1.54 (inactive).

On to `CCOC(=O)C[C@H]1[C@H](OC(=O)Cc2ccc3c(c2)OCO3)[C@@H](NC(=O)c2ccc(-c3ccccc3)cc2)c2cc(OCCCO)ccc2N1C(=O)Cc1ccc(OC)cc1`, for which the composite z-score in test [1] came to 0.911; in [3], 0.253; in test [4] it was 0.644; in test [5] it was 0.0039; in test [6] it was 0.0673; in test [7] it was 0.173. Further, the composite z-score in test [8] was 0.0804; in test [9], 0.521; in test [10] it was -0.256; in the test with Albumin (Bos taurus), 0.641; in [12], 0.121; in [13], 0.0126. Further, the composite z-score in test [14] was 0.0713; in [15], 0.365; in [16], 0.597; with Sam68 (KHDRBS1), 0.843; in [17], 0.236; in test [18], 0.152. The z-score in test [2] was -1.48. The composite Z-score in [11] was 0.0844 (inactive).

As for `CC(C)C(CO)N1C(=O)[C@@H]2[C@H]3C(=O)OCC=C[C@H]3OC23C=CCN(C(C)C)C(=O)[C@@H]13` (stereo not given in full), the composite z-score in [1] was -0.432; in test [3], -0.0108; in test [4] it was -0.531; in test [5] it was -1.11; in test [6] it was -0.2; in test [7], -0.223. In addition, the composite z-score in test [8] was -0.0926; in test [9], -0.262; in test [10] it was -0.557; in the test with Albumin (Bos taurus), -0.457; in test [12], -0.149; in [13], -0.14. Also, the composite z-score is -0.0147 in [14]; -0.312 in [15]; -0.313 in [16]; 0.239 with Sam68 (KHDRBS1); 0.292 in [17]; -0.529 in test [18]. Further, the z-score in test [2] came to 1.07. Also, the composite Z-score in test [11] was 0.12 (inactive).

For `Cc1ccc(C(C)CC(O)C2C=CC3C(=O)N(C)C(=O)C3N2NC(=O)OC(C)(C)C)o1` (stereo not given), the composite z-score in [1] stood at 0.598; in test [3], 1.19; in test [4] it was 1.73; in test [5] it was 0.0152; in test [6], 0.246; in [7] it was 0.424. The composite z-score in test [8] is 0.226; in test [9] it was 1.27; in test [10], 1.73; in the test with Albumin (Bos taurus), 1.01; in [12], 0.18; in test [13], -0.0925. In addition, the composite z-score in test [14] was found to be 0.642; in test [15], 2.44; in test [16] it was 0.934; in the test with Sam68 (KHDRBS1), 1.21; in test [17], 0.541; in test [18], 1.05. Besides, the z-score in test [2] stood at 0.255. For the same compound, in [11], the composite Z-score is 1.31 (inactive).
